This is part of a sample that, as a whole, favours compounds with a hit. Of some 83,000 tested, about 20% had one in any assay.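 Cell lines were cultured in 96-well plates, exposed to a single compound concentration, and assessed for percent growth 48 hours later.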 Unmarked numbers belong to inactive results. The source made the active and inactive calls.

This test concerns NCI-H23 lung. Description: NCI-60 one-dose screen, 48 h (100 = growth as untreated, 0 = no growth, -100 = all killed). Particulars: 10 µM unless noted. The procedure:
Growth inhibition of the NCI-H23 human Non-Small Cell Lung tumor cell line is measured as a screen for anti-cancer activity. Cells are grown in 96 well plates and exposed to the test compound for 48 hours. Compounds are tested at a single concentration, which is 10^-5 M for most compounds. The reported endpoint is percent growth (GI% or GIPRCNT), where numbers from 0 - 100% represent growth inhibition, and numbers from -100% - 0 represent cell death. For example, a value of 40 represents 60% growth inhibition. A value of 0 means no net growth occurred over the course of the experiment. A value of -40 indicates 40% of cells at the beginning of the experiment died by the end of the experiment. A value of -100 means all cells are dead at the end of the experiment.
NCI-60 Human Tumor Cell Lines Screen was performed using the standard one-dose NCI protocol, which is described in more detail at https://dtp.cancer.gov/discovery_development/nci-60/default.htm.
Compounds with GIPRCNT values below 10 were considered active. Activity score was based on GIPRCNT using the following formula: […]
Score is 0 for GIPRCNT values of 100 or above, 50 for GIPRCNT values of 0, and 100 for GIPRCNT values of -100.
On to `COc1cc(-c2nn(-c3cccc(NC(=O)Nc4cccc(C(F)(F)F)c4)c3)cc2-c2ccncc2)ccc1Cl`, for which the growth is -12.4% (active).

On to `C=C1CCC2C(C)(CO)C(O)CCC2(C)C1C/C=C1/C(=O)OCC1O/C=C/c1ccccc1` (stereo not given), for which the growth was 87.7%. For `N#Cc1c(Nc2ccccc2)nc2n(c1=O)-c1ccccc1Sc1ccccc1-2` the value was 88.5%. Consider `Cc1cc(N/N=C/c2nc(-c3ccccc3)oc2C)c2cc(Br)ccc2n1`, for which the growth is 88.6%. In the case of `Fc1ccc(Nc2nc(NCCNc3ccnc4cc(Cl)ccc34)nc(N3CCOCC3)n2)cc1` it was 93%. For `NNc1cccc(/C=C/c2ccccc2)cc1=O`, the growth is 73.1%.

Take `O=C1/C(=C/c2ccccc2)CN(C(=O)CCN2CCC(=NO)CC2)C/C1=C\c1ccccc1`: the growth was 1.59% (active). Take `NC(=N\N=C/c1ccc(O)cc1)/C(N)=N\N=C/c1ccc(O)cc1`: the growth was 90.9%. In the case of `OCc1ncc(-c2ccccc2)s1` it was 93.1%; in that of `CC(C)(C)n1cc(-c2ccnc(NCCCNS(=O)(=O)c3ccc(F)cc3)c2)c(-c2cccc(O)c2)n1`, 57.9%. For `O=c1c2sc3ncccc3c2nnn1-c1ccccc1`, the growth was 99.1%. Take `O=C1Nc2ccc(Cl)cc2C12Nc1cc(Cl)ccc1S2` (stereo not given): the growth is 69.1%. Consider `COc1ccc(-n2c(=S)sc3c(Cl)nc(C)nc32)c(OC)c1`, for which the growth was 31.8%. For `C1=Cc2ccccc2N(c2nnc(-c3ccccc3)o2)c2ccccc21`, the growth was 103%. Take `O=C1c2c(c3c4ccccc4n(CCCCCCBr)c3c3[nH]c4ccccc4c23)C(=O)N1O`: the growth is -0.173% (active). In the case of `CCOC(=O)c1cn2c3c(cccc3c1=O)C(=O)/C(=C/c1cccc(Cl)c1Cl)C2` it was 93%; in that of `O=C(Nc1cccc(-n2cc(-c3ccncc3)c(-c3ccc(Cl)c(O)c3)n2)c1)Nc1cccc(C(F)(F)F)c1`, 14.6%; in that of `FC(F)(F)c1cccc(-c2cn3c(ccc4ccccc43)n2)c1`, 79.3%. As to `CC1=NC2=CC=CC3=NC(C(Cl)(Cl)Cl)=NC(=N1)N23`, the growth was 59.9%. In the case of `CC(C)(C)n1cc(-c2ccnc(NCCCNS(=O)(=O)c3cccc(F)c3)c2)c(-c2cccc(O)c2)n1` it was 66.5%. For the molecule `COc1ccc(Nc2nn3c(-c4ccccc4)cc(-c4ccccc4)nc3c2C(N)=O)c(OC)c1`, the growth was 33.5%.

Regarding `COP(=O)(OC)/C(=N\NS(=O)(=O)c1ccc(C)cc1)c1ccccc1`, the growth is 91.5%.

For the molecule `COc1cc(C2NN=C3c4ccccc4CCC32)cc(OC)c1OC` (stereo not given), the growth is 73.4%. Regarding `O=C(O)/C=C/C(=O)c1ccc(Cl)cc1`, the growth was 116%. `CN(C)CC(C(=O)c1ccccc1)c1ccccc1` (stereo not given): the growth was 58.2%. For the molecule `CCOC(=O)c1c(/N=C2\SC(=O)/C(=C\C(=O)OC)N2NC)sc2c1CCN(C(=O)OCC)C2`, the growth was 96.4%.

On to `Nc1cccc(-c2nc3sccn3c2-c2ccnc(NCCNS(=O)(=O)c3ccc(C(F)(F)F)cc3)n2)c1`, for which the growth was 56%.

`COc1ccc2c(c1)[nH]c(=O)c1c3cc(OC)ccc3cn21`: the growth was 41.4%. Consider `COc1ccc(/C=C2\N=C(c3ccccc3)N(C(=O)c3ccccc3O)NC2=O)cc1`, for which the growth is 89.7%. On to `COc1cc(NC(N)=NCCC(C)(C)Oc2ccc(C(F)(F)F)cc2)ncc1C#N`, for which the growth was 1.1% (active).

For the molecule `C=C(C)[C@@H]1CC[C@]2(C(=O)N3CCNCC3)CC[C@]3(C)[C@H](CC[C@@H]4[C@@]5(C)C/C(=C/c6ccncc6)C(=O)C(C)(C)[C@@H]5CC[C@]43C)[C@@H]12`, the growth is 103%.

On to `Cn1ccc(Nc2nccc(Oc3ccc(C(=O)Nc4cccc(F)c4)c(Cl)c3)n2)c1`, for which the growth is 67.3%. In the case of `O=C(O)C1CCCN1` (stereo not given), the growth is 104%. In the case of `CN(CCCCCl)P(=O)(OCc1ccc([N+](=O)[O-])o1)C(F)(F)C[C@H](NC(=O)CNC(=O)c1ccc(N=[N+]=[N-])cc1)C(=O)NCCc1ccc(O)cc1` (stereo not given in full) it was 99.4%. As to `O=C(CSc1nc2ccccc2[nH]1)c1ccc(N2CCOCC2)cc1`, the growth was 92.9%. Regarding `COc1cc(/C(C#N)=C/c2ccc3c(c2OC)OCO3)cc2c1OCO2`, the growth is 30.9%. For the molecule `COc1cccc(-c2cc3c(O)cc(C#N)cc3[nH]2)c1`, the growth is 92.5%. For `CCCCCCCC[C@@H](O)CC(=O)N[C@@H](CC(N)=O)C(=O)N[C@@H](CCC(N)=O)C(=O)N[C@@H](CC(=O)c1cc(C)cc(O)c1C(=O)c1c(O)cccc1O)CC(C)C` the value was 23.5%; for `CCN1C(=O)N(CC)C2C1NN=c1s/c(=C\c3cccnc3)c(=O)n12` (stereo not given), 44.5%; for `CC12CCC3C4(C)COC(c5ccccc5Cl)OC4CCC3(C)C1CC(C1=CCOC1=O)O2` (stereo not given), 52.7%.

(Values after PubChem BioAssay (NCI).)
